Bioassay records (PubChem)
D3 antag: qHTS of D3 Dopamine Receptor Antagonist: qHTS. D(3) dopamine receptor (Homo sapiens), P35462. D3R cells, DiscoveRx beta-arrestin luminescence, antagonist mode; hits give low values. max response, negative = inhibition, %. 360,000 compounds, 2.5% hits. AID 652054, 2013; in the data active means max response below about -50%; inconclusive means no clear call, values can overlap the other calls; further: on the % scale 0 is the no-effect control and ±100 the full control effect
Target sequence (P35462 whole entry, looked up): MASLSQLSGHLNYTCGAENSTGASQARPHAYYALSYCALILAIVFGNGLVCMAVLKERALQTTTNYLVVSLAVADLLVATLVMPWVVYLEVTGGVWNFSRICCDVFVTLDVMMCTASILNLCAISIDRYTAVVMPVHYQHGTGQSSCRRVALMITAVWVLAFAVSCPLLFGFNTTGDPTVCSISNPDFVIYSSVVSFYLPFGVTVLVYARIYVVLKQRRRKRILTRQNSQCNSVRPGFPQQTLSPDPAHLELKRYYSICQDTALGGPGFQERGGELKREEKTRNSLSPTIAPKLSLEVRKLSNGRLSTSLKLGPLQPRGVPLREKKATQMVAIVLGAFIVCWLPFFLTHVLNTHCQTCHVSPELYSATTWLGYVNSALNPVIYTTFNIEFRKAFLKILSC
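Cells plated overnight at 1500 cells/well, then exposed to library compounds with dopamine controls for 90 minutes at 37 degrees C. DiscoveRx reagent added for 30–60 minutes at room temperature; luminescence read, quantitative HTS format.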
ATXN2 expr inh: Primary qHTS for Inhibitors of ATXN expression. HEK-293 ATXN2-luciferase reporter, luminescence, 24 h. Potency, µM (titrated, usually from 57 µM), for inactives: top-dose activity change, negative = inhibition, hits mostly inhibitors. 360,000 compounds, 0.72% hits. AID 1745845, 2022; further: potency means the concentration at half of the fitted maximal effect; on the % scale 0 is the no-effect control and ±100 the full control effect; nearly all actives have a fitted effect of over 55% in size
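qHTS (up to 57 uM final) was run with 24 h compound exposure of reporter cells at 37 °C. Each well was multiplexed: SteadyGlo luminescence measured ATXN2-luciferase expression after a fluorogenic Gly-Phe-AFC viability readout (25 uM final).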
D3 ag: qHTS of D3 Dopamine Receptor Agonist: qHTS. D(3) dopamine receptor (Homo sapiens), P35462. D3R DiscoveRx beta-arrestin cells, luminescence, 90 min. max activation, %. 410,000 compounds, 0.58% hits; in the data active means max activation above about 30%; further: 0% is about no effect
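Cells at 1500/well, incubated overnight, then treated with pinned compounds (dopamine as control) for 90 min at 37 degrees C. DiscoveRx reagent added for 30 - 60 minutes at room temperature; luminescence read.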
a7 integrin act: qHTS for Activators of Integrin-Mediated Alleviation for Muscular Dystrophy; 350,000 compounds, 0.064% hits; alpha7betagal myoblasts, beta-gal FDG fluorescence, 48 h; Potency, µM (highest dose often 38.3 µM), without a hit: top-dose activation, hits mostly activators;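 further: potency means the concentration at half of the fitted maximal effect; 100% = response of the positive control SU9516; nearly all actives have a fitted effect of over 60% in size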
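alpha7betagal+/- myoblasts (passage 13, 250/well) treated 48 h at 37C with compounds at 1:260 dilution of DMSO stock. Lysed, then beta-galactosidase activity read as FDG fluorescence (ex 480/em 540) after 30 min, with pre-read for autofluorescence.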
IL1B secr inh: qHTS for Inhibitors of Inflammasome Signaling: IL-1-beta AlphaLISA Primary Screen; THP-1 LPS/ATP IL-1B secretion, AlphaLISA, 16 h; hits give low values; activity change, % at 57.5 µM; 360,000 compounds, 4.7% hits; AID 743279, 2014; in the data active means activity change below about -50%; inconclusive means mostly about -30% to -49%; further: on the % scale 0 is the no-effect control and ±100 the full control effect
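THP-1 cells pretreated 1 hr with compounds (up to 57.5 uM final), then stimulated with LPS (250 ng/mL final) plus ATP (1.25 mM final); secreted IL-1B measured by AlphaLISA after 16 hr, decreased signal indicating inhibition.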
ATXN viability: Viability Counterscreen for Primary qHTS for Inhibitors of ATXN expression | Potency, µM (highest dose often 56.7 µM), actives largely listed as cytotoxic | 400,000 compounds, 0.49% hits | AID 651635, 2014 | S2 cells (HEK-293 line with an ATXN2-luciferase reporter) viability, CellTiter-Fluor protease fluorescence, 24 h; further: potency means the concentration at half of the fitted maximal effect; nearly all actives have a fitted effect of over 40% in size
* hit, by the source's call; ! = repeats disagree. This is a sample that favours compounds with a hit; in the whole collection about 7% have one here. Unless noted, the call rests on the fitted dose curve; in most records, active means well fitted curve in the direction sought with a large enough effect; inconclusive means small, poorly fitted or top-dose-only effect, or another doubt; inactive means no such curve, though single readings can be large; an effect the other way counts as inactive or inconclusive.

O=C1NC[C@H](CCCCN2C[C@H](Cc3ccc(O)cc3)N(CCC3CCCCC3)C(=O)C2=O)N(CCc2ccccc2)C1=O was read as D3 antag 13, ATXN2 expr inh 19%, D3 ag 3, IL1B secr inh -6 and ATXN viability inactive.
Screening Cc1cc(C)cc(NC(=O)CC23CC4CC(C2)CC(n2nnc(C)n2)(C4)C3)c1 returned D3 antag -25, ATXN2 expr inh -6%, D3 ag 6, a7 integrin act 1%, IL1B secr inh -75* and ATXN viability inactive.
For COc1ccc(CC(NC(C)=O)C(=O)NC2CCN(C(=O)Nc3ccc(Cl)cc3)CC2)cc1OC (stereo not given) the results were D3 antag -10, ATXN2 expr inh -2%, D3 ag -4, a7 integrin act 7%, IL1B secr inh 8 and ATXN viability inactive.
COC(=O)[C@@]1(Cc2ccc(F)cc2)[C@H]2c3cc(C(=O)N(C)C)n(Cc4ccccn4)c3C[C@H]2CN1C(=O)c1ccccc1 was read as D3 antag -17, ATXN2 expr inh -17%, D3 ag -27, a7 integrin act -1%, IL1B secr inh 0 and ATXN viability inactive.
Screening COc1cc2nc(Nc3cccc(C)c3)nc(N)c2cc1OC returned ATXN2 expr inh -4%, D3 ag 4 and ATXN viability inconclusive.
For CCCC(=O)Nc1ccc(NC(=O)c2ccccc2F)cn1 the results were D3 antag -7, ATXN2 expr inh 8%, D3 ag 8, a7 integrin act 9%, IL1B secr inh -61* and ATXN viability inactive.
Screening Cc1c(C(=O)NCCC2=CCCCC2)sc2ncnc(N3CCCCC3C)c12 (stereo not given) returned D3 antag 15, ATXN2 expr inh -16%, D3 ag 3, a7 integrin act -2%, IL1B secr inh -80* and ATXN viability inactive.
CC(NC(=O)Nc1ccc(Cl)cc1)C(c1cccs1)N1CCOCC1 (stereo not given) was read as D3 antag -8, ATXN2 expr inh -6%, D3 ag 1, a7 integrin act -1%, IL1B secr inh -4 and ATXN viability inactive.
COc1ccc2nc(C(F)(F)Cl)c(C#N)c(N)c2c1 was read as D3 antag 14, D3 ag 4, a7 integrin act -12%, IL1B secr inh -72* and ATXN viability inactive.
Screening Cc1cc(Cl)n2nc(C)c(-c3ccc(Cl)cc3)c2n1 returned D3 antag 2, ATXN2 expr inh inconclusive, D3 ag -6, a7 integrin act -64%, IL1B secr inh -99* and ATXN viability inconclusive.
CCc1ccc2[nH]c(=O)c(CN(CCN(C)C)C(=O)Nc3ccccc3)cc2c1 was read as D3 antag 0, ATXN2 expr inh -9%, D3 ag -3, a7 integrin act -41%, IL1B secr inh -59* and ATXN viability inconclusive.
`Cn1c(CS(=O)Cc2c(Cl)cccc2Cl)nnc1SCc1ccc(Cl)cc1` (stereo not given) gave D3 antag -17, ATXN2 expr inh -9%, D3 ag -6, a7 integrin act 15%, IL1B secr inh 4 and ATXN viability inactive.
For NC(Cc1ccc(C(F)(F)F)cc1)c1csc(NC(=O)Nc2ccccc2Oc2ccccc2)n1 (stereo not given) the results were D3 antag 22, ATXN2 expr inh -14%, D3 ag 11 and IL1B secr inh -60*.
For CC(=O)/C=C/c1ccccc1Oc1c(F)c(F)nc(F)c1F the results were D3 antag -23, ATXN2 expr inh -34%, D3 ag -14, a7 integrin act -67%, IL1B secr inh -27 and ATXN viability inconclusive.
